Assay [1] in a line: Viability counterscreen for antagonist of constitutive androstane receptor (CAR) against the NCATS DSHEA and TCM libraries (AID 1794837).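 Further: compound exposure lasted 24 h before viability reading; 0% is about no effect.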 In a few lines:
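Counterscreen performed in a 1536-well qHTS format using HepG2-CYP2B6-hCAR cells; samples titrated in the presence of 48 uM CITCO, with viability measured fluorometrically (405/540 nm) after 24 h.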
(The purpose of a counterscreen is to sort out artefacts and off-target activity.)

Assay [2] in a line: Viability counterscreen for agonist of constitutive androstane receptor (CAR) against the NCATS DSHEA and TCM libraries (AID 1794838).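 Further: cells exposed to compound for 24 h; 0% is about no effect.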 Summed up:
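Multiplexed counterscreen: after 24 h compound exposure with 0.75 uM PK11195, HepG2-CYP2B6-hCAR viability was quantified fluorimetrically (CellTiter-Fluor, 405/540 nm) prior to the ONE-Glo luciferase read.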

The target in assay [3] is Nuclear receptor subfamily 1 group I member 3 (Homo sapiens) (UniProt Q14994). Briefly: Primary qHTS for agonist of constitutive androstane receptor (CAR) against the NCATS DSHEA and TCM libraries (AID 1794839).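 Further: HepG2 cells expressing human CAR with a CYP2B6 reporter plus PK11195 antagonist; luciferase reporter luminescence read with ONE-Glo; 0% is about no effect.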 In a few lines:
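Concentration–response screen in HepG2-CYP2B6-hCAR cells under 0.75 µM PK11195; 24 h exposure; luminescent reporter signal with multiplexed fluorescent viability.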
On the technique in general: qHTS replaces the single test concentration by a dilution series.

Assay [4] is described as follows: HepG2 viability counterscreen (readout 2: ATP content) against the NCATS DSHEA and TCM libraries (AID 1794840).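 Further: HepG2 cells exposed to substances for about 24 h; 0% is about no effect.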 In a few lines:
(§1)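 After HepG2 cells attach for ~4 h, substances are added and incubated ~24 h at 37C, 5% CO2. GF-AFC fluorescence then CellTiter-Glo luminescence give protease and ATP readouts.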

Assay [5] is described as follows: HepG2 viability counterscreen (readout 1: protease activity) against the NCATS DSHEA and TCM libraries (AID 1794841).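 Further: cells exposed to compounds for about 24 h before the protease read; 0% is about no effect.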 Summed up: as §1
A short description of assay [6]: Quantitative High-Throughput drug screen in 47 multiple myeloma cell lines against the NCATS MIPE library collection: EJM_DSMZ cell viability assay (AID 1918926; further: nearly all actives have a fitted effect of over 30% in size; further: potency means the concentration at half of the fitted maximal effect). Summed up:
(§2)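 qHTS of the MIPE 4.0 collection: 500 myeloma cells/well, 48 h drug exposure at 37C in 5% CO2, then CellTiter-Glo for 5 min at room temperature before luminescence reading.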

The nature of assay [7]: Quantitative High-Throughput drug screen in 47 multiple myeloma cell lines against the NCATS MIPE library collection: AMO1_DSMZ cell viability assay (AID 1918927; further: nearly all actives have a fitted effect of over 30% in size; further: potency means the concentration at half of the fitted maximal effect). Summed up:
as §2

Assay [8] is described as follows: Quantitative High-Throughput drug screen in 47 multiple myeloma cell lines against the NCATS MIPE library collection: ARP1_JJKsccF8 cell viability assay (AID 1918928; further: nearly all actives have a fitted effect of over 40% in size; further: potency means the concentration at half of the fitted maximal effect). Summed up:
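Viability screen: myeloma cells (500/well) incubated 48 h at 37 °C, humidified 5% CO2, with pinned library compounds; CellTiter-Glo added, luminescence read; DMSO wells set 100%, medium-only wells 0%.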

Assay [9] in a line: Quantitative High-Throughput drug screen in 47 multiple myeloma cell lines against the NCATS MIPE library collection: ARD_JJKsccE7 cell viability assay (AID 1918929; further: potency means the concentration at half of the fitted maximal effect;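 on Viability: 100% = DMSO-only wells and 0% = media-only wells without cells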). In a few lines: as §2
Assay [10] can be described thus: NCATS anti-infectives library activity on HEK293 viability as a counter-qHTS vs the C. elegans viability qHTS (AID 1745854). Further: potency means the concentration at half of the fitted maximal effect. On activity change, negative = cytotoxicity: on the % scale 0 is the no-effect control and ±100 the full control effect. In a few lines: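 CellTiter-Glo luminescence, read on a CCD imager, scored viability of HEK293 cells after 24 hr compound exposure at 37C. Library tested in several concentrations, 1:5 steps, up to 41.7 uM; digitonin served as control.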
The target in assay [11] is Glutathione peroxidase 1 (Homo sapiens) (UniProt P07203). Description: Primary qHTS Assay for Inhibitors of Recombinant Selenoprotein Glutathione Peroxidase 1 (GPX1) (AID 1845191). Further: nearly all actives have a fitted effect of over 65% in size. On activity, negative = inhibition: on the % scale 0 is the no-effect control and ±100 the full control effect. In a few lines: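 GR-coupled readout: NADPH consumption tracked by fluorescence, ex 340/em 450 nm, at t=0 and after 15 min at RT. Final mix 10 nM GPX1, 1 mM GSH, 0.5 mM CHP, 0.5 mM NADPH, 100 nM GR, 0.01% BSA, following 30 min enzyme–compound preincubation.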
Glutathione peroxidase 1 (Homo sapiens), sequence (P07203 whole entry, looked up): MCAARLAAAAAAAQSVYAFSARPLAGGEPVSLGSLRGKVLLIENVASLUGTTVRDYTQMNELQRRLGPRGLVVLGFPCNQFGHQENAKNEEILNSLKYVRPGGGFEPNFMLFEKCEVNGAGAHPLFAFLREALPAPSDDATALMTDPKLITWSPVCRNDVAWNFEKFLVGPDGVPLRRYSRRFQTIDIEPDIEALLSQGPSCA

Assay [12] has as its target Phospholipid hydroperoxide glutathione peroxidase GPX4 (Homo sapiens) (UniProt P36969). Description: Primary qHTS Assay for Inhibitors of Recombinant Selenoprotein Glutathione Peroxidase 4 (GPX4) (AID 1845192). Further: nearly all actives have a fitted effect of over 65% in size. On activity change, negative = inhibition: series mostly up to about 50 µM; on the % scale 0 is the no-effect control and ±100 the full control effect. Summed up: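 Steps: GPX4 plus compound, 30 min RT; add GR/GSH/NADPH master mix; start with cumene hydroperoxide; read 340/450 nm fluorescence at 0 and 15 min. Finals were 200 nM GPX4, 1 mM GSH, 0.5 mM CHP, 0.5 mM NADPH, 100 nM GR.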

Assay [13] is described as follows: Quantitative High-Throughput drug screen in 47 multiple myeloma cell lines against the NCATS MIPE library collection: FR4_PLB cell viability assay (AID 1918924; further: nearly all actives have a fitted effect of over 35% in size; further: potency means the concentration at half of the fitted maximal effect). Summed up: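 Steps: seed 500 cells per well; pin-transfer MIPE 4.0 library; incubate 48 h at 37C, 5% CO2, humidified; add CellTiter-Glo, 5 min room temperature; read luminescence.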
A short description of assay [14]: Quantitative High-Throughput drug screen in 47 multiple myeloma cell lines against the NCATS MIPE library collection: Delta47_JCRB cell viability assay (AID 1918925; further: nearly all actives have a fitted effect of over 45% in size; further: potency means the concentration at half of the fitted maximal effect). Summed up:
as §2

The target of assay [15] is Luciferin 4-monooxygenase (Photinus pyralis) (UniProt P08659). Description: Primary firefly luciferase (FLuc) qHTS assay for identification of artifact compounds. (AID 1845220). Further: nearly all actives have a fitted effect of over 60% in size. Summed up: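 Enzymatic FLuc inhibition assay: compounds pre-exposed to luciferin/ATP (10 uM each) for 15 min, then purified P. pyralis enzyme at 10 nM added. Read-out: luminescence at 5 min.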

Assay [16] is described as follows: Primary fluorescence-based thiol-reactive (MSTI) qHTS assay for identification of artifact compounds. (AID 1845221).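 Further: series mostly up to about 54 µM; thiol-reactive compounds lower the probe fluorescence signal; nearly all actives have a fitted effect of over 65% in size.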 Summed up: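 One-hour, room-temperature, dark incubation of compound with 4 uM MSTI in PBS (pH 7.4, 2% DMSO) precedes a fluorescence read at 525 nm excitation, 598 nm emission; Hill-equation fitting yields concentration-response values.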
The test system of assay [17] is Nanoluciferase (engineered Oplophorus gracilirostris luciferase). Briefly: Primary Nanoluciferase (NLuc) qHTS assay for identification of artifact compounds. (AID 1845222).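 Further: NLuc secreted into diluted conditioned medium of S16 cells; series mostly up to about 54 µM; 0% = DMSO and -100% = no enzyme.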 In a few lines: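 S16 cell supernatant NLuc, 1:55; cpds qHTS; 15 min RT dark; Nano-Glo substrate 1:100, 5 min; luminescence; Hill fit of % inhibition.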
Assay [18] can be described thus: Primary redox qHTS assay for identification of artifact compounds. (AID 1845223). Summed up: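 Redox-cycling detection via DTT (250 uM final) oxidation coupled to Amplex Red (25 uM)/HRP (250 mU/mL) in HBSS. 15 min preincubation plus 30 min after DTT, room temperature. Ex/Em 525/598 nm; 4-parameter Hill fit against DMSO and 10 uM DA3003.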
Assay [19] concerns the target Phenylethanolamine N-methyltransferase (Homo sapiens) (UniProt P11086). Description: Confirmatory Screen for Target Class Profiling of Small Molecule Inhibitors of Methyltransferases (AID 1745852). To be noted: MTase-Glo luminescence, SAH detection, recombinant enzyme; measured here: PNMT max response; stronger effect = lower value.

Structures are written as SMILES. Several values for one entry are separate records, joined by “and”; a condition that tells them apart may be missing. Equal values may be shown once. Results filed as inconclusive are left out. Activity calls are given as the source filed them. The call rests on the fitted dose curve; in most records, active means well fitted curve in the direction sought with a large enough effect; inconclusive means small, poorly fitted or top-dose-only effect, or another doubt; inactive means no such curve, though single readings can be large; an effect the other way counts as inactive or inconclusive.

Phospholipid hydroperoxide glutathione peroxidase GPX4 (Homo sapiens), sequence (P36969 whole entry, looked up): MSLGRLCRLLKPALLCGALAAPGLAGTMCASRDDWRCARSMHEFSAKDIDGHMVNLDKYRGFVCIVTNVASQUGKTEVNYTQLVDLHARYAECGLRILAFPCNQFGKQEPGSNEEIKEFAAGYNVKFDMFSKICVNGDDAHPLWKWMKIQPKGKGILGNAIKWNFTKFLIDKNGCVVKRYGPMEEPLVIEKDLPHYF
Nuclear receptor subfamily 1 group I member 3 (Homo sapiens), sequence (Q14994 whole entry, looked up): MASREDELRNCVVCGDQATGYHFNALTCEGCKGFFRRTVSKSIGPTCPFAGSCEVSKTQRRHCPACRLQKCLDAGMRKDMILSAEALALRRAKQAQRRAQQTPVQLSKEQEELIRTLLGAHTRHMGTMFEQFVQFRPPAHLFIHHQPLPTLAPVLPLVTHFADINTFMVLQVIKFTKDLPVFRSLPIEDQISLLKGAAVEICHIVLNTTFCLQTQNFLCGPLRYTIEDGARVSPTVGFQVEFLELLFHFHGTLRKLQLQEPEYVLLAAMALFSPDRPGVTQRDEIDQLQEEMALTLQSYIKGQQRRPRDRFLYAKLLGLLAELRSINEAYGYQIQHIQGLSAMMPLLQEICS
Phenylethanolamine N-methyltransferase (Homo sapiens), sequence (P11086 whole entry, looked up): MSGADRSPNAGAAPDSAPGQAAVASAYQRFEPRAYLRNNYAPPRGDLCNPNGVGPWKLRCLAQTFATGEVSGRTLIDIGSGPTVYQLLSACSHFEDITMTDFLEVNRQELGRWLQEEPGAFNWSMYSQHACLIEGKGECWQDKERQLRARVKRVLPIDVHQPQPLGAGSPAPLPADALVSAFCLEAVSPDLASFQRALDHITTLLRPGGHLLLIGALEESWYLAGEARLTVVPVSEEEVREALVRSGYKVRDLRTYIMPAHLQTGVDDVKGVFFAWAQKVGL

`O=C1c2c(O)cccc2[C@@H]([C@@H]2O[C@H](CO)[C@@H](O)[C@H](O)[C@H]2O)c2cc(CO)cc(O)c21`: the outcome in assay [1], in [2], in assay [3], in assay [4] and in [5] was “inactive” each time. Also, the Potency entry in assay [6], in [7], in assay [8] and in assay [9] was “inactive” throughout.
As to `Cn1cc(CNCC2CCN(c3ncc(C(=O)NO)cn3)CC2)c2ccccc21`, the Potency result in [10], in assay [11] and in assay [12] was “inactive” each time. For the same molecule, the Potency in [13] was 26.4 nM (active); in assay [14] it was 74.3 nM (active); in [6], 0.0526 µM (active); in assay [7], 52.6 nM (active); in assay [8], 16.6 nM (active); in assay [9], 52.6 nM (active).
On to `C[C@H](NCc1ccc(OCc2cccc(F)c2)cc1)C(N)=O`, for which the Potency result in assay [10], in assay [11] and in assay [12] was “inactive” in each case. The Potency is 2090 nM (active) in assay [14]; 9.35 µM (active) in [6]; 9350 nM (active) in assay [7]; 7430 nM (active) in assay [8]; 5260 nM (active) in assay [9].
In the case of `CCS(=O)(=O)Nc1ccc2[nH]c(O)c(C(=Nc3ccc(CN4CCCCC4)cc3)c3ccccc3)c2c1`, the Potency in assay [10] was 2 µM (active); in [13], 18700 nM (active); in assay [14], 52.6 nM (active); in assay [6] it was 6.62 µM (active); in assay [7] it was 148 nM (active); in assay [8] it was 743 nM (active). Also, the Potency in assay [9] is 469 nM (active). For the same molecule, the Potency result in [11] and in assay [12] was “inactive” each time.
For `O=c1[nH]c(=O)n([C@H]2C[C@@H](O)[C@@H](CO)O2)cc1C=CBr`, the Potency entry in assay [10], in assay [14], in [6], in assay [7] and in assay [8] was “inactive” each time.
As for `c1ccc(CNc2nc(NCc3ccccc3)c3ccccc3n2)cc1`, the Potency in [10] was 22.4 µM (active); in assay [13] it was 23500 nM (active); in assay [14] it was 7430 nM (active); in assay [6], 18.7 µM (active); in assay [7] it was 8330 nM (active); in [9], 18700 nM (active). The Potency result in [11] and in [12] was “inactive” in each case.
Consider `CS(=O)(=O)N1CCc2c(-c3cnc(N)nc3)nc(N3CCOCC3)nc21`, for which the Potency result in assay [11], in [12], in assay [15], in assay [16] and in [18] was “inactive” throughout. The outcome in [17] is “inactive”. Also, the Potency is 590 nM (active) in assay [13], 148 nM (active) in assay [14], 2.09 µM (active) in assay [6] and 41.8 nM (active) in assay [8].
Regarding `CCN(CC)Cc1ccc2cc(COC(=O)Nc3ccc(C(=O)NO)cc3)ccc2c1`, in assay [19], the activity is -6.29%. For the same molecule, the Potency result in assay [11], in [12], in [15] and in assay [18] was “inactive” throughout. In addition, in assay [17], the outcome is “inactive”. In addition, the Potency was 372 nM (active) in assay [13]; 526 nM (active) in assay [14]; 743 nM (active) in assay [7]; 590 nM (active) in [8]; 662 nM (active) in assay [9].
For the molecule `Nc1ccn(C[C@@H](CO)OCP(=O)(O)O)c(=O)n1`, the activity change, negative = cytotoxicity in assay [10] was 2.29% [at 8.35 µM] (inactive). For the same molecule, the activity, negative = inhibition in assay [11] was -28.5% [at 0.4 µM] (inactive) and -6.08% [at 9.52 µM] (inactive). For the same molecule, the activity change, negative = inhibition in [12] is 4.75% [at 0.409 µM] (inactive) and -14.5% [at 9.73 µM] (inactive). The Potency result in assay [13], in assay [14], in assay [7] and in assay [8] was “inactive” in each case.

The record behind these values is PubChem BioAssay (NCATS).
